From the supplement of paper PMC8728848
The sample as a whole holds a higher share of the strongest signals than the screen did.

Columns and labels:
Experiment in all cases: glycan array binding signal (z-score within array); higher = stronger binding
Conditions in all cases: glycan notation: IUPAC condensed, linker removed
[1] = target: Fuc(a1-2)Gal
In short: (§1)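 Glycan array binding is given as a within-array Z-score, which can be read as non-binding when negative. The arrays, 3228 of them, came from the Consortium for Functional Glycomics database and were retained only where the protein sequence was available. Z-scores were averaged across arrays of the same protein sequence at different concentrations or buffers and across linkers.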

[2] = target: Fuc(a1-2)[Gal(a1-3)]Gal
In short: as §1

[3] = target: Fuc(a1-3)[Gal3S(b1-4)]Glc6S
In short: as §1

[4] = target: Gal(a1-3)GalNAc
In short: as §1

[5] = target: Gal(a1-4)Gal(b1-4)Glc
In short: as §1

[6] = target: Gal(a1-4)GlcNAc
In short: as §1

[7] = target: Gal(b1-2)Gal
In short: as §1

[8] = target: Gal(b1-4)GalNAc(a1-3)[Fuc(a1-2)]Gal(b1-4)GlcNAc
In short: as §1

[9] = target: Gal(b1-4)GlcNAc(b1-3)GalNAc
In short: as §1

[10] = target: Gal3S(b1-4)GlcNAc
In short: as §1

[11] = target: Gal3S(b1-4)[Fuc(a1-3)]Glc
In short: as §1

[12] = target: GalNAc(b1-4)GlcNAc
In short: as §1

[13] = target: GlcA(b1-3)Gal
In short: as §1

[14] = target: GlcNAc(b1-4)GlcNAc(b1-4)GlcNAc(b1-4)GlcNAc(b1-4)GlcNAc(b1-4)GlcNAc
In short: as §1

[15] = target: Neu5Ac(a2-3)Gal(b1-3)GalNAc
In short: as §1

[16] = target: Neu5Ac(a2-3)Gal(b1-3)GalNAc(b1-3)Gal(a1-4)Gal(b1-4)Glc
In short: as §1

[17] = target: Neu5Ac(a2-3)Gal(b1-3)GalNAc(b1-4)[Neu5Ac(a2-3)]Gal(b1-4)Glc
In short: as §1

[18] = target: Neu5Ac(a2-3)Gal(b1-3)[Neu5Ac(a2-6)]GalNAc
In short: as §1

[19] = target: Neu5Ac(a2-3)Gal(b1-4)Glc
In short: as §1

[20] = target: Neu5Ac(a2-3)Gal(b1-4)GlcNAc(b1-2)Man(a1-3)[GlcNAc(b1-2)Man(b1-4)GlcNAc(b1-2)Man(a1-6)]Man(b1-4)GlcNAc(b1-4)GlcNAc
In short: as §1

[21] = target: Neu5Ac(a2-3)Gal(b1-4)GlcNAc(b1-6)[Neu5Ac(a2-3)Gal(b1-3)]GalNAc
In short: as §1

[22] = target: Neu5Ac(a2-3)Gal(b1-4)GlcNAc6S
In short: as §1

[23] = target: Neu5Ac(a2-3)Gal(b1-4)[Fuc(a1-3)]GlcNAc(b1-3)Gal(b1-4)[Fuc(a1-3)]GlcNAc(b1-3)Gal(b1-4)[Fuc(a1-3)]GlcNAc
In short: as §1

[24] = target: Neu5Ac(a2-3)GalNAc(b1-4)GlcNAc
In short: as §1

[25] = target: Neu5Ac(a2-6)Gal(b1-4)GlcNAc(b1-2)Man(a1-3)[GlcNAc(b1-2)Man(a1-6)]Man(b1-4)GlcNAc(b1-4)GlcNAc
In short: as §1

[26] = target: Neu5Ac(a2-6)Gal(b1-4)GlcNAc(b1-2)Man(a1-6)[GlcNAc(b1-2)Man(a1-3)]Man(b1-4)GlcNAc(b1-4)GlcNAc
In short: as §1

[27] = target: Neu5Ac(a2-6)GalNAc(b1-4)GlcNAc
In short: as §1

B1: LYVE-1 (Homo sapiens), Q9Y5Y7 (protein)
chain: MARCFSLVLLLTSIWTTRLLVQGSLRAEELSIQVSCRIMGITLVSKKANQQLNFTEAKEACRLLGLSLAGKDQVETALKASFETCSYGWVGDGFVVISRISPNPKCGKNGVGVLIWKVPVSRQFAAYCYNSSDTWTNSCIPEIITTKDPIFNTQTATQTTEFIVSDSTYSVASPYSTIPAPTTTPPAPASTSIPRRKKLICVTEVFMETSTMSTETEPFVENKAAFKNEAAGDPEVKFNWYVDGVEVHNAKPREEQYNSTYRVVSLVTVLHQDWLNGKEYKCKVSNKALPAPIEKTISKAKGQPREPQVYTLPPSRDELTKNQVSLTCLVKGFYPSDIAVEWESNGQPENNYKTTPPVLDSDGSFFLYSKLTVDKSRWQQGNVFSCSVMHEALHNHYTQRSLSLSPGK
With B1 the “glycan array binding signal (z-score)” value [1] was -0.222, the “glycan array binding signal (z-score)” value [2] was 0.242 and the “glycan array binding signal (z-score)” value [3] was -0.066. The “glycan array binding signal (z-score)” value [4] was -0.27, the “glycan array binding signal (z-score)” value [5] was -0.09 and the “glycan array binding signal (z-score)” value [6] was -0.269. For the same binder, the “glycan array binding signal (z-score)” value [7] was -0.409, the “glycan array binding signal (z-score)” value [8] was -0.338 and the “glycan array binding signal (z-score)” value [9] was -0.411. The “glycan array binding signal (z-score)” value [10] was -0.036, the “glycan array binding signal (z-score)” value [11] was -0.34 and the “glycan array binding signal (z-score)” value [12] was -0.259. The “glycan array binding signal (z-score)” value [13] was -0.466, the “glycan array binding signal (z-score)” value [14] was -0.624 and the “glycan array binding signal (z-score)” value [15] was 3.93. The “glycan array binding signal (z-score)” value [16] was 1.74, the “glycan array binding signal (z-score)” value [17] was 4.82 and the “glycan array binding signal (z-score)” value [18] was 0.133. The “glycan array binding signal (z-score)” value [19] was 0.324, the “glycan array binding signal (z-score)” value [20] was -0.128 and the “glycan array binding signal (z-score)” value [21] was 6.79. For the same binder, the “glycan array binding signal (z-score)” value [22] was -0.351, the “glycan array binding signal (z-score)” value [23] was 5.13 and the “glycan array binding signal (z-score)” value [24] was 3.73. The “glycan array binding signal (z-score)” value [25] was -0.596, the “glycan array binding signal (z-score)” value [26] was -0.436 and the “glycan array binding signal (z-score)” value [27] was 2.4.
